According to PubChem BioAssay (NCATS):
“And” between values parts separate entries of the source, which are not always exact repeats. Equal values may be shown once. Results filed as inconclusive are left out.

test: qHTS assay for small molecule antagonists of retinoid X receptor alpha signaling (AID 588546); settings: HEK293T RXRa-UAS-bla, beta-lactamase ratio, antagonist mode; measured here: W530 green channel, cytotoxicity proxy;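 further: cells stimulated with 9-cis-retinoic acid as agonist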
Method in brief: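 Beta-lactamase reporter inhibition, read as CCF4 fluorescence ratio (ex 405, em 460/530 nm) after 2 h at RT. HEK293T UAS-bla cells, 2500/well, were stimulated with 9-cis-RA at 500 or 100 nM final alongside test compound for 18 h at 37 C.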
On the % scale 0 is the no-effect control and ±100 the full control effect.

SMILES	max response
O=c1c(-c2ccc(O)cc2)coc2cc(O)cc(O)c12	18.6%
CC(C)C(=O)Nc1ccc([N+](=O)[O-])c(C(F)(F)F)c1	2.09% and 2.52%
O=C(c1ccc(OCCN2CCCCC2)cc1)c1c(-c2ccc(O)cc2)sc2cc(O)ccc12	-24.2%
Cn1c(=O)c2[nH]cnc2n(C)c1=O	-3.21%
NS(=O)(=O)c1cc2c(cc1Cl)NCNS2(=O)=O	-4.08% and -3.49%
COc1ccc2[nH]cc(CCNC(C)=O)c2c1	15.5% and 6.29% and -2.26%
NCCS(=O)(=O)O	-6.13%
Cn1c(=O)c2c(ncn2C)n(C)c1=O	0.479% and 2.47%
Nc1ccn([C@H]2CC[C@@H](CO)O2)c(=O)n1	-1.8% and -6%
Nc1c2c(nc3ccccc13)CCCC2	12.8%
Cc1cn([C@H]2C=C[C@@H](CO)O2)c(=O)[nH]c1=O	-1.05% and 0.328% and -3.51%
N[C@@H](Cc1c[nH]c2ccc(O)cc12)C(=O)O	1.87%
CC(COc1ccccc1)N(CCCl)Cc1ccccc1 (centres undefined)	9.59% and -12.9%
C[C@](N)(Cc1ccc(O)c(O)c1)C(=O)O	-16.7%
CCOC(=O)C(C)(C)Oc1ccc(Cl)cc1	-5.41%
CC(C)(Oc1ccc(C2CC2(Cl)Cl)cc1)C(=O)O (centres undefined)	3.34%
O=C(CCCN1CCC(O)(c2ccc(Cl)cc2)CC1)c1ccc(F)cc1	6.93%
Cc1cn([C@H]2C[C@H](N=[N+]=[N-])[C@@H](CO)O2)c(=O)[nH]c1=O	15.5% and -2.05%
CC(C)Cc1ccc(C(C)C(=O)O)cc1 (centres undefined)	4.68%
CC(C)NCC(O)c1ccc(O)c(O)c1 (centres undefined)	-15.7% and 0.88%
Cn1cnc2c1c(=O)[nH]c(=O)n2C	-0.801%
O=C(Nc1ccc([N+](=O)[O-])cc1Cl)c1cc(Cl)ccc1O	3.51%
CCC1(c2ccccc2)C(=O)NCNC1=O	-5.6% and -16.4%
O=c1[nH]cc(F)c(=O)[nH]1	-11.8%
